According to PubChem BioAssay (NCATS):
Inconclusive results are not listed. A number with no mark means an inactive call. Active and inactive are the calls of the source. Calls follow the shape of the dose curve; as a rule, active = well fitted cell-killing curve with a large enough effect; inconclusive = small, poorly fitted or top-dose-only effect; inactive = flat fitted curve, though single readings scatter.

test: qHTS of pediatric cancer cell lines to identify multiple opportunities for drug repurposing: Primary screen for TC32 cells (AID 1347089); conditions: TC32 Ewing sarcoma viability, CellTiter-Glo luminescence, 48 h; series mostly up to 45.8 µM; also: nearly all actives have a fitted effect of over 60% in size; as to activity change, negative = cytotoxic: % is scaled to controls: 0 for no effect and ±100 for the full control effect
In short: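 TC32 cells, 500-1,000/well in growth medium, compound-treated 48 h at 37 °C; viability from CellTiter-Glo luminescence. Primary screen: MIPE 11-point (0.78 nM–46 µM final), NPC 8-point (0.59 nM–46 µM final); confirmatory at 11-point dilutions.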
Potency is read from the fitted curve at half-maximal effect.

Structure (SMILES) | activity change, negative = cytotoxic | Potency
COc1ccc(CC2c3cc(OC)c(OC)cc3CC[N+]2(C)CCC(=O)OCCCCCOC(=O)CC[N+]2(C)CCc3cc(OC)c(OC)cc3C2Cc2ccc(OC)c(OC)c2)cc1OC (configuration not stated) | -1.18% [at 9.17 µM] | 
Cc1ccc2nc(NC(=O)CSc3nc4c(c(=O)n3-c3ccccc3)SCC4)sc2c1 |  | inactive
O=C(O)c1ccc2c(c1)nc(Nc1cccc(Cl)c1)c1ccncc12 |  | inactive
CC(C)(O)CCc1ccc(OCc2cc(-c3cccc(OC(F)F)c3)c3ncccc3c2)cc1 |  | inactive
Cc1cn(-c2cc(NC(=O)c3ccc(C)c(Nc4nccc(-c5cccnc5)n4)c3)cc(C(F)(F)F)c2)cn1 |  | inactive
COC(=O)c1ccc2c(C(=Nc3ccc(N(C)C(=O)CN4CCN(C)CC4)cc3)c3ccccc3)c(O)[nH]c2c1 |  | 10.4 µM (active)
C1=CCOCc2cc(ccc2OCCN2CCCC2)Nc2nccc(n2)-c2cccc(c2)OCC1 |  | 14.7 µM (active)
C=C1C(=CC=C2CCCC3(C)[C@@H]([C@H](C)C=CC=CC(O)(CC)CC)CC[C@@H]23)C[C@@H](O)C[C@@H]1O (some centres not stated) |  | inactive
CCOc1cc2ncc(C#N)c(Nc3ccc(F)c(Cl)c3)c2cc1NC(=O)C=CCN(C)C |  | 18.6 µM (active)
CC(C)(C)c1cc(C(C)(C)C)c(NC(=O)c2c[nH]c3ccccc3c2=O)cc1O |  | inactive
CCS(=O)(=O)c1cccc(-c2cc(C(=O)NC3CCN(C)CC3)c(C)c3[nH]c4ncc(C)cc4c23)c1 |  | 0.415 µM (active)
C#Cc1cccc(Nc2ncnc3cc(OC)c(OCCCCCCC(=O)NO)cc23)c1 |  | 5.23 µM (active)
CC(C)c1ccc(Cn2ccc3c4c(N)nc(NC5CC5)nc4ccc32)cc1 |  | 4.15 µM (active)
Cc1ccc(S(=O)(=O)Nc2cc(Cl)ccc2C(=O)Nc2nc(-c3ccccc3)cs2)cc1 |  | inactive
COc1ccc(CC2SC(=O)NC2=O)cc1C(=O)NCc1ccc(C(F)(F)F)cc1 (configuration not stated) |  | inactive
CC[C@@]1(O)C(=O)OCc2c1cc1n(c2=O)Cc2cc3cc(O)ccc3nc2-1 |  | 0.0415 µM (active)
C=CC(=O)Nc1cc2c(Nc3ccc(F)c(Cl)c3)ncnc2cc1C#CC(C)(C)N1CCN(C)CC1 |  | 11.7 µM (active)
Cc1cc(N2CCOCC2)cc2[nH]c(-c3c(NC[C@@H](O)c4cccc(Cl)c4)cc[nH]c3=O)nc12 |  | 0.739 µM (active)
COc1ccc(C(=O)CC2(O)C(=O)Nc3c(Cl)ccc(Cl)c32)cc1 (configuration not stated) |  | 7.39 µM (active)
O=C(C=Cc1cccc(S(=O)(=O)Nc2ccccc2)c1)NO |  | 9.54 µM (active)
CC[C@H](CO)Nc1nc(NCc2ccccc2)c2ncn(C(C)C)c2n1 |  | inactive
CNC(=O)c1cc(Oc2ccc(NC(=O)Nc3cc(C(C)(C)C)nn3-c3ccc4ncccc4c3)c(F)c2)ccn1 |  | inactive

test: qHTS of pediatric cancer cell lines to identify multiple opportunities for drug repurposing: Primary screen for DAOY cells (AID 1347090); conditions: DAOY medulloblastoma viability, CellTiter-Glo luminescence, 48 h; series mostly up to 46 µM; also: nearly all actives have a fitted effect of over 55% in size;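 as to activity change, negative = cytotoxic: plate controls were DMSO for no effect and bortezomib for full effect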
In short: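 Eight- or eleven-point concentration series, 48 h treatment at 37 degrees C in growth media; readout CellTiter-Glo luminescence. Potency and efficacy were taken from the concentration-response curves.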

Structure (SMILES) | Potency | activity change, negative = cytotoxic
CCN1CCN(Cc2ccc(-c3cc4c(N[C@H](C)c5ccccc5)ncnc4[nH]3)cc2)CC1 | 0.001 µM (active) | 
CCc1c2c(nc3ccc(O)cc13)-c1cc3c(c(=O)n1C2)COC(=O)[C@]3(O)CC | 0.0296 µM (active) | 
CNC(=O)c1ccc(N2C(=S)N(c3cnc(C#N)c(C(F)(F)F)c3)C(=O)C23CCC3)cc1F | 0.935 µM (active) | 
Cc1ccc(C(=O)Nc2cccc(C(F)(F)F)c2)cc1-c1ccc2nc(NCCN3CCOCC3)ncc2c1 | 14.8 µM (active) | 
CCc1cc2c(cc1N1CCC(N3CCOCC3)CC1)C(C)(C)c1[nH]c3cc(C#N)ccc3c1C2=O | inactive | 
CN1CCN(c2ccc3nc(-c4c(N)c5c(F)cccc5[nH]c4=O)[nH]c3c2)CC1 | inactive | 
Clc1cccc(-c2nnnn2Cc2cccnc2)c1Cl | inactive | 
COc1cc(C)c(Sc2cnc(NC(=O)c3ccc(CNC(C)C(C)C)cc3)s2)cc1C(=O)N1CCN(C(C)=O)CC1 (configuration not stated) | 14.8 µM (active) | 
CN1CCN(Cc2ccc(NC(=O)Nc3ccc(Oc4cc(NC(=O)C5CC5)ncn4)cc3)cc2C(F)(F)F)CC1 | 0.59 µM (active) | 
CC(C)c1ccccc1Cc1cc(C(=O)Nc2ccc(S(=O)(=O)c3ccccc3C(C)(C)C)cc2)c(O)c(O)c1O | 29.6 µM (active) | 
O=C(c1cncc(Br)c1)N1CCC(N2CCCC2)CC1 | inactive | 
CNC(=O)c1ccccc1Nc1nc(Nc2ccc(N3CCOCC3)cc2OC)ncc1Cl | 14.8 µM (active) | 
Nc1nc(NCCNc2ncc(-n3ccnc3)c(-c3ccc(Cl)cc3Cl)n2)ccc1[N+](=O)[O-] | 14.8 µM (active) | 
COc1ccc(CC2c3cc(OC)c(OC)cc3CC[N+]2(C)CCC(=O)OCCCCCOC(=O)CC[N+]2(C)CCc3cc(OC)c(OC)cc3C2Cc2ccc(OC)c(OC)c2)cc1OC (configuration not stated) |  | -5.91% [at 9.22 µM]
Cc1ccc2nc(NC(=O)CSc3nc4c(c(=O)n3-c3ccccc3)SCC4)sc2c1 | 18.7 µM (active) | 
O=C(O)c1ccc2c(c1)nc(Nc1cccc(Cl)c1)c1ccncc12 | 4.69 µM (active) | 
CC(C)(O)CCc1ccc(OCc2cc(-c3cccc(OC(F)F)c3)c3ncccc3c2)cc1 | inactive | 
Cc1cn(-c2cc(NC(=O)c3ccc(C)c(Nc4nccc(-c5cccnc5)n4)c3)cc(C(F)(F)F)c2)cn1 | inactive | 

Structure (SMILES) | Potency | activity change, negative = cytotoxic
COC(=O)c1ccc2c(C(=Nc3ccc(N(C)C(=O)CN4CCN(C)CC4)cc3)c3ccccc3)c(O)[nH]c2c1 | 0.59 µM (active) | 
C1=CCOCc2cc(ccc2OCCN2CCCC2)Nc2nccc(n2)-c2cccc(c2)OCC1 | 14.8 µM (active) | 
C=C1C(=CC=C2CCCC3(C)[C@@H]([C@H](C)C=CC=CC(O)(CC)CC)CC[C@@H]23)C[C@@H](O)C[C@@H]1O (some centres not stated) | 23.5 µM (active) | 
CCOc1cc2ncc(C#N)c(Nc3ccc(F)c(Cl)c3)c2cc1NC(=O)C=CCN(C)C | 0.118 µM (active) | 
CC(C)(C)c1cc(C(C)(C)C)c(NC(=O)c2c[nH]c3ccccc3c2=O)cc1O | inactive | 
CCS(=O)(=O)c1cccc(-c2cc(C(=O)NC3CCN(C)CC3)c(C)c3[nH]c4ncc(C)cc4c23)c1 | 14.8 µM (active) | 
C#Cc1cccc(Nc2ncnc3cc(OC)c(OCCCCCCC(=O)NO)cc23)c1 | 0.059 µM (active) | 
CC(C)c1ccc(Cn2ccc3c4c(N)nc(NC5CC5)nc4ccc32)cc1 | 14.8 µM (active) | 
Cc1ccc(S(=O)(=O)Nc2cc(Cl)ccc2C(=O)Nc2nc(-c3ccccc3)cs2)cc1 | 11.8 µM (active) | 
COc1ccc(CC2SC(=O)NC2=O)cc1C(=O)NCc1ccc(C(F)(F)F)cc1 (configuration not stated) | inactive | 
CC[C@@]1(O)C(=O)OCc2c1cc1n(c2=O)Cc2cc3cc(O)ccc3nc2-1 | 0.118 µM (active) | 
C=CC(=O)Nc1cc2c(Nc3ccc(F)c(Cl)c3)ncnc2cc1C#CC(C)(C)N1CCN(C)CC1 | 5.9 µM (active) | 
Cc1cc(N2CCOCC2)cc2[nH]c(-c3c(NC[C@@H](O)c4cccc(Cl)c4)cc[nH]c3=O)nc12 | 0.935 µM (active) | 
COc1ccc(C(=O)CC2(O)C(=O)Nc3c(Cl)ccc(Cl)c32)cc1 (configuration not stated) | 3.72 µM (active) | 
O=C(C=Cc1cccc(S(=O)(=O)Nc2ccccc2)c1)NO | 8.55 µM (active) | 
CC[C@H](CO)Nc1nc(NCc2ccccc2)c2ncn(C(C)C)c2n1 | 23.5 µM (active) | 
CNC(=O)c1cc(Oc2ccc(NC(=O)Nc3cc(C(C)(C)C)nn3-c3ccc4ncccc4c3)c(F)c2)ccn1 | 18.7 µM (active) | 
